Records with an inconclusive call do not appear. Where a call stands in place of a potency, no number is given. A number with no mark means an inactive call. Active and inactive are the calls of the source. The call rests on the fitted dose curve; in most records, active means well fitted curve in the direction sought with a large enough effect; inconclusive means small, poorly fitted or top-dose-only effect, or another doubt; inactive means no such curve, though single readings can be large; an effect the other way counts as inactive or inconclusive.
Assays:
[1] = biological target: ATP-dependent 6-phosphofructokinase (Trypanosoma brucei brucei) (UniProt O15648); test: qHTS Assay to Find Inhibitors of T. brucei phosphofructokinase: hit validation (AID 492961); further: potency means the concentration at half of the fitted maximal effect; conditions: T. brucei PFK, ADP-Glo luminescence; series mostly up to 51.4 µM
Chain of ATP-dependent 6-phosphofructokinase (Trypanosoma brucei brucei) (O15648 whole entry, looked up): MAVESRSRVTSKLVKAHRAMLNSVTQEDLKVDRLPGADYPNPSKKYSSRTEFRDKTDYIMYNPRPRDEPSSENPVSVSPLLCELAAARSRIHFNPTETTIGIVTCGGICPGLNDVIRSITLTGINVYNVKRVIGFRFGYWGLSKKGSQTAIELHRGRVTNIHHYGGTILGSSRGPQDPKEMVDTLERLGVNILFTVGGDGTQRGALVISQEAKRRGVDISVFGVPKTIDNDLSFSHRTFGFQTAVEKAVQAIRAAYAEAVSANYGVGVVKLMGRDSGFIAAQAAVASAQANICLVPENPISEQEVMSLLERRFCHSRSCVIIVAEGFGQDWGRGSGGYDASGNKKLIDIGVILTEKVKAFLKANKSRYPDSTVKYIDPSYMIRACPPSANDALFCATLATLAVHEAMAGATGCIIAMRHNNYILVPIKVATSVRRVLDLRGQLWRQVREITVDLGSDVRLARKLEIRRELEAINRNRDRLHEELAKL
Outline: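 Measures ADP output of PFK (1.25 nM) at 0.1 mM ATP, 0.5 mM F6P, pH 8.0 TEA buffer with 5 mM MgCl2. No-enzyme wells define full inhibition; uninhibited enzyme wells define zero.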

[2] = biological target: Luciferin 4-monooxygenase (Photinus pyralis) (UniProt P08659); test: Biochemical firefly luciferase enzyme assay for NPC (AID 624030);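 further: purified P. pyralis luciferase at 10 nM with luciferin and ATP substrate; nearly all actives have a fitted effect of over 70% in size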; conditions: purified P. pyralis luciferase, luminescence, 5 min; series mostly up to 58.6 µM
Chain of Luciferin 4-monooxygenase (Photinus pyralis) (P08659 whole entry, looked up): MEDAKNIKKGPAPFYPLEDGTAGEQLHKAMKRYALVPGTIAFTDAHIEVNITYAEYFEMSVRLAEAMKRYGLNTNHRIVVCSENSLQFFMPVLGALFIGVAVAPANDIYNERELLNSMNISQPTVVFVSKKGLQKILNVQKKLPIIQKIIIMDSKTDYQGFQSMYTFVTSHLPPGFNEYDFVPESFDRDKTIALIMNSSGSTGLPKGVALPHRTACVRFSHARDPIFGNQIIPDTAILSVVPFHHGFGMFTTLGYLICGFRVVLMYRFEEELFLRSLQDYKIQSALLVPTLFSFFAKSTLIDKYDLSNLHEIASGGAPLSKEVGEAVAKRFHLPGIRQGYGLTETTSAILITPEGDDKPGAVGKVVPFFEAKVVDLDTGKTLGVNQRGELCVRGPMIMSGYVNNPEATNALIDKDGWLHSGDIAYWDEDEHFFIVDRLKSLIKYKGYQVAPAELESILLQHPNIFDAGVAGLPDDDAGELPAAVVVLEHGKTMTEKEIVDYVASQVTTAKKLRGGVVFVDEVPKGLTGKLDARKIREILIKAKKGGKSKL
Outline: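 Direct inhibition of firefly luciferase enzyme (10 nM final, 50 mM Tris Acetate) assessed by luminescence within 5 minutes. Percent activity scaled between DMSO and PTC124 positive control, with concentration-effect curves classified by fit quality and response.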

CP203 = test: qHTS profiling for inhibitors of Plasmodium falciparum proliferation (AID 504749); further: nearly all actives have a fitted effect of over 60% in size; further: potency means the concentration at half of the fitted maximal effect; conditions: P. falciparum in erythrocytes, SYBR Green DNA, 72 h; series mostly up to 28.7 µM
Outline: (§1)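 Three-day growth assay of blood-stage parasites in erythrocytes (0.3% parasitemia, 2.5% hematocrit) at 37 C, 5% CO2, quantified by SYBR Green DNA staining after overnight detergent lysis.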

CP269 = test: as above; conditions: P. falciparum in erythrocytes, SYBR Green DNA, 72 h; series mostly up to 28.7 µM
Outline: as §1

CP286 = test: as above; conditions: P. falciparum in erythrocytes, SYBR Green DNA, 72 h; series mostly up to 28.7 µM
Outline: as §1

CP315 = test: as above; conditions: P. falciparum in erythrocytes, SYBR Green DNA, 72 h; series mostly up to 28.7 µM
Outline: as §1

CP329 = test: as above; conditions: P. falciparum in erythrocytes, SYBR Green DNA, 72 h; series mostly up to 28.7 µM
Outline: as §1

[3] = qHTS for Inhibitors of Plasmodium falciparum (DD2) proliferation (AID 504314);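 further: parasite DNA measured by SYBR Green fluorescence after red cell lysis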; conditions: P. falciparum Dd2 in erythrocytes, SYBR Green growth, 72 h; series mostly up to 1.12 µM
Outline: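 Quantitative HTS growth inhibition: SYBR Green I binding to parasite DNA after 72 h drug exposure of infected erythrocytes (0.3% parasitemia, 2.5% hematocrit). Signals normalized per plate to inhibitor and vehicle wells.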

[4] = qHTS profiling for inhibitors of Plasmodium falciparum proliferation (AID 504749); further: potency means the concentration at half of the fitted maximal effect; on all read-outs here: nearly all actives have a fitted effect of over 60% in size; conditions: P. falciparum in erythrocytes, SYBR Green DNA, 72 h; for activity, negative = inhibition: at 28.7 µM (top of the series)
Outline: as §1

CP192 = test: as above; conditions: P. falciparum in erythrocytes, SYBR Green DNA, 72 h; series mostly up to 28.7 µM
Outline: as §1

CP201 = test: as above; conditions: P. falciparum in erythrocytes, SYBR Green DNA, 72 h; series mostly up to 28.7 µM
Outline: as §1

CP262 = test: as above; conditions: P. falciparum in erythrocytes, SYBR Green DNA, 72 h; series mostly up to 28.7 µM
Outline: as §1

CP325 = test: as above; conditions: P. falciparum in erythrocytes, SYBR Green DNA, 72 h; series mostly up to 28.7 µM
Outline: as §1

Dd2 = test: as above; conditions: P. falciparum in erythrocytes, SYBR Green DNA, 72 h; series mostly up to 28.7 µM
Outline: as §1

PC49 = test: as above; conditions: P. falciparum in erythrocytes, SYBR Green DNA, 72 h; series mostly up to 28.7 µM
Outline: as §1

FAB9 = test: as above; conditions: P. falciparum in erythrocytes, SYBR Green DNA, 72 h; series mostly up to 28.7 µM
Outline: as §1

Compound: O=C(O)c1ccccc1-c1c2ccc(=O)cc-2oc2cc(O)ccc12
- Potency [1]: inactive
- Potency [2]: inactive
- Potency (CP203): inactive
- Potency (CP269): inactive
- Potency (CP286): inactive
- Potency (CP315): inactive
- Potency (CP329): inactive

Compound: COC(=O)C1=C(C(=O)OC)[C@@H]2Nc3ccccc3[C@@]23C[C@@H](C(=O)OC)N(C(=O)CC(C)C)C3=N1
- Potency [3]: inactive

Compound: COc1ccc(CC(C)NCC(O)c2ccc(O)c(NC=O)c2)cc1 (stereo unspecified)
- Potency [1]: inactive
- Potency [2]: inactive

Compound: CC1=C[C@@H](O)CC(C)(C)[C@@H]1/C=C/C(C)=C/C=C/C(C)=C/C=C/C=C(C)/C=C/C=C(C)/C=C/C1=C(C)C[C@H](O)CC1(C)C
- Potency [1]: inactive
- Potency [2]: inactive
- activity, negative = inhibition ([4]; parasite line A): -23.3%
- Potency (CP192): inactive
- Potency (CP201): inactive
- Potency (CP203): inactive
- Potency (CP262): inactive
- Potency (CP269): inactive
- Potency (CP286): inactive
- Potency (CP315): inactive
- Potency (CP325): inactive
- Potency (CP329): inactive
- Potency (Dd2): 12.6 µM (active)
- Potency (PC49): 10 µM (active)

Compound: NC(C(=O)O)C(O)c1ccc(O)c(O)c1 (stereo unspecified)
- Potency [1]: 4.47 µM (active)
- Potency ([4]; parasite line A): 14.1 µM (active)
- Potency (CP315): inactive
- Potency (PC49): inactive

Compound: COC(=O)C1[C@@H](OC)C(OC(=O)COc2ccc(OC)cc2)C[C@@H]2CN3CCc4c([nH]c5cc(OC)ccc45)[C@H]3C[C@H]12 (stereo partly specified)
- Potency [1]: inactive
- Potency [2]: inactive
- Potency (CP192): inactive
- Potency (CP201): inactive
- Potency (CP203): inactive
- Potency (CP262): inactive
- Potency (CP286): 11.2 µM (active)
- Potency (CP315): inactive
- Potency (CP325): inactive
- Potency (Dd2): 10 µM (active)
- Potency (PC49): inactive

Compound: CCC(=O)OC1C(N(C)C)CC(C)O[C@H]1O[C@H]1[C@H](C)[C@@H](O[C@H]2CC(OC)[C@@H](O)C(C)O2)[C@H](C)C(=O)O[C@@H](CC)[C@](C)(O)[C@@H](O)[C@H](C)C(=O)[C@@H](C)C[C@]1(C)O (stereo partly specified)
- Potency [1]: inactive
- Potency [2]: inactive
- Potency (CP192): inactive
- Potency (CP201): inactive
- Potency (CP203): inactive
- Potency (CP262): inactive
- Potency (CP315): inactive
- Potency (CP325): inactive
- Potency (Dd2): 12.6 µM (active)
- Potency (FAB9): inactive
- Potency (PC49): inactive

Compound: CC1=C(/C=C/C(C)=C\C=C\C(C)=C\C=C\C=C(C)\C=C\C=C(C)\C=C\C2=C(C)C[C@@H](O)CC2(C)C)C(C)(C)C[C@H](O)C1
- Potency [1]: inactive
- Potency [2]: inactive
- Potency (CP192): inactive
- Potency (CP201): inactive
- Potency (CP203): inactive
- Potency (CP262): inactive
- Potency (CP269): inactive
- Potency (CP286): 11.2 µM (active)
- Potency (CP315): inactive
- Potency (CP325): inactive
- Potency (CP329): inactive
- Potency (Dd2): 11.2 µM (active)
- Potency (FAB9): inactive
- Potency (PC49): 7.08 µM (active)

Compound: O=C1Oc2ccccc2C(=O)C1C(CC(O)c1ccc(-c2ccc(Br)cc2)cc1)c1ccccc1 (stereo unspecified)
- Potency [1]: inactive
- activity, negative = inhibition ([4]; parasite line A): -67.1%
- Potency (CP192): inactive
- Potency (CP201): inactive
- Potency (CP203): inactive
- Potency (CP262): inactive
- Potency (CP269): inactive
- Potency (CP286): inactive
- Potency (CP315): inactive
- Potency (CP325): inactive
- Potency (CP329): inactive
- Potency (Dd2): inactive
- Potency (FAB9): inactive
- Potency (PC49): inactive

Compound: Nc1nc(Cl)nc2c1ncn2[C@@H]1O[C@H](CO)[C@H](O)C1F (stereo partly specified)
- Potency [1]: inactive
- activity, negative = inhibition ([4]; parasite line A): -2.17%
- Potency (CP192): inactive
- Potency (CP201): inactive
- Potency (CP203): inactive
- Potency (CP262): inactive
- Potency (CP269): inactive
- Potency (CP286): inactive
- Potency (CP315): inactive
- Potency (CP325): inactive
- Potency (CP329): inactive
- Potency (Dd2): inactive
- Potency (FAB9): inactive
- Potency (PC49): inactive

Compound: C[C@]12CCC(=O)C=C1[C@@H]1C[C@H]1[C@H]1[C@@H]3[C@@H]4C[C@H]4[C@@]4(CCC(=O)O4)[C@@]3(C)CC[C@@H]12
- Potency [1]: inactive
- Potency [2]: inactive
- activity, negative = inhibition ([4]; parasite line A): -2.83%
- activity, negative = inhibition ([4]; parasite line B): -11.7%
- Potency (CP192): inactive
- Potency (CP201): inactive
- Potency (CP203): inactive
- Potency (CP262): inactive
- Potency (CP269): inactive
- Potency (CP286): inactive
- Potency (CP315): inactive
- Potency (CP325): inactive
- Potency (CP329): inactive
- Potency (Dd2): inactive
- Potency (FAB9): inactive
- Potency (PC49): inactive

Compound: CC1=C(C/C=C(\C)CCCC(C)CCCC(C)CCCC(C)C)C(=O)c2ccccc2C1=O (stereo unspecified)
- Potency [1]: inactive
- Potency [2]: inactive
- activity, negative = inhibition ([4]; parasite line A): -26.3%
- Potency (CP192): inactive
- Potency (CP201): inactive
- Potency (CP203): inactive
- Potency (CP262): inactive
- Potency (CP269): inactive
- Potency (CP315): inactive
- Potency (CP325): inactive
- Potency (CP329): inactive
- Potency (Dd2): 8.91 µM (active)
- Potency (FAB9): inactive
- Potency (PC49): inactive

Compound: O=C(NC(CO)C(O)c1ccc([N+](=O)[O-])cc1)C(Cl)Cl (stereo unspecified)
- Potency [1]: inactive
- Potency (CP201): inactive
- Potency (CP203): inactive
- Potency (CP269): 3.01 µM (active)
- Potency (CP315): inactive
- Potency (CP325): 6.01 µM (active)
- Potency (Dd2): 8.91 µM (active)
- Potency (FAB9): inactive
- Potency (PC49): inactive

Compound: CC(C)CCCC(C)C1CC(=O)C2=C3CCC4CC(O)CCC4(C)C3CCC21C (stereo unspecified)
- Potency [1]: inactive
- Potency [2]: inactive
- activity, negative = inhibition ([4]; parasite line A): 4.35%
- activity, negative = inhibition ([4]; parasite line B): -0.553%
- Potency (CP192): inactive
- Potency (CP201): inactive
- Potency (CP203): inactive
- Potency (CP262): inactive
- Potency (CP269): inactive
- Potency (CP315): inactive
- Potency (CP325): inactive
- Potency (CP329): inactive
- Potency (Dd2): 12.6 µM (active)
- Potency (FAB9): inactive
- Potency (PC49): inactive

— PubChem BioAssay (NCATS)
